Bioassay records deposited in PubChem BioAssay by National Center for Advancing Translational Sciences (NCATS).
Sampled rows, rich in hits. Any-hit rate of the full collection: about 15%.
DT40 TDP1 no CPT – qHTS for Inhibitors of human tyrosyl-DNA phosphodiesterase 1 (TDP1): qHTS in cells in absence of CPT. AID 686978, 2013. hit rate 15% among 420,000. DT40 Tdp1-/- hTDP1 cells, no CPT, ATP luminescence, 48 h. Potency, µM (doses to about 46.2 µM), inactives show at the top dose activity change, negative = growth inhibition, hits mostly inhibitors; further: nearly all actives have a fitted effect of over 55% in size
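Luminescent ATP content (CellTiter-Glo) served as the growth readout. Knockout chicken DT40 cells expressing human TDP1 were exposed to compounds without camptothecin for a minimum 48 hr at 37 °C.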
ELG1 DNA repair – ELG1-dependent DNA repair inhibition | Potency, µM (series often up to 46.1 µM), inactives show at the highest dose activity change, negative = inhibition, most hits filed as inhibitors | AID 504467 | hit rate 2.3% among 330,000 | HEK293T ELG1-luciferase reporter, luminescence, 16 h; DNA damage induced by 5-fluorouridine; further: nearly all actives have a fitted effect of over 55% in size
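Overnight (16 hr) co-exposure of 2,000 cells/well to 5-fluorouridine and compound at 37 °C preceded detection. Luciferase was quantified via ONE-Glo luminescence; loss of signal denotes inhibition.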
Gal4-VP16 FLuc – Gal4-VP16 reporter inhibition counter-screen. Drosophila S2 Gal4-VP16 UAS-luciferase, luminescence, 20 h. Potency, µM (titrated, usually from 53.6 µM), for the others: at the highest dose activity, negative = inhibition, most hits filed as inhibitors. hit rate 3.5% among 310,000. AID 2546;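 further: Gal4-VP16 expression switched on by copper sulfate through the metallothionein promoter; nearly all actives have a fitted effect of over 50% in size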
RORg inh – blocks mouse ROR gamma transcriptional activity; AID 2551; P51450; hit rate 5.4% among 310,000; Potency, µM (series often up to 53.6 µM), for the others: top-dose activity change, negative = inhibition, hits mostly inhibitors; Drosophila S2 Gal4-RORgamma UAS-luciferase reporter, 20 h; further: nearly all actives have a fitted effect of over 60% in size
Target sequence (P51450 whole entry, looked up, the tested form may be a part): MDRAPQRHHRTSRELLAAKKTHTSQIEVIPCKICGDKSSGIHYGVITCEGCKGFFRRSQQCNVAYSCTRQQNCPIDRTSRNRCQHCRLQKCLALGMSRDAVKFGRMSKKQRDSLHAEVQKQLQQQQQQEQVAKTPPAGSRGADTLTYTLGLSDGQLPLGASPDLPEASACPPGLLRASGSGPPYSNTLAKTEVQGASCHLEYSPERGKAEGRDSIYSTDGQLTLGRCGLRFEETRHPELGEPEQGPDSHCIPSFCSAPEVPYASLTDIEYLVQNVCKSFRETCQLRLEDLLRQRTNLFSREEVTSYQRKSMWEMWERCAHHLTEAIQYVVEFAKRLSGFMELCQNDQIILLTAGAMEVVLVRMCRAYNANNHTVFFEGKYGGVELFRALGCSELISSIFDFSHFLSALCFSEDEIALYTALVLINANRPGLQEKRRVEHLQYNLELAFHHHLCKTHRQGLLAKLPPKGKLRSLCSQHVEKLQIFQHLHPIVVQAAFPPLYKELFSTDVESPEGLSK
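Luciferase reporter read in Schneider cells carrying Gal4-RORγ (mouse) and UAS-Photinus luciferase; cells given compound 1 h before 700 uM copper sulfate induction, then incubated 20 h at ambient temperature.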
ALOX12 inh – ALOX12 (human) lipoxygenase inhibition. purified 12hLO, xylenol orange hydroperoxide absorbance. P18054. Potency, µM (highest dose often 108 µM), inactives show at the highest dose activity change, negative = inhibition, usual class: inhibitors. hit rate 1.1% among 580,000
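Hydroperoxide product was detected by ferrous iron/xylenol orange as the 573 to 405 nm absorbance ratio. Arachidonic acid at 40 uM (final) was turned over for 30 min at room temperature by 150 nM human 12hLO, pH 7.0 Hepes buffer, after 15 min compound preincubation.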
TDP1 cell CPT – growth inhibition of DT40 Tdp1-/-;hTDP1 cells with camptothecin (screen for TDP1 inhibitors) | chicken DT40 Tdp1-/-;hTDP1 cells + 20 nM CPT, ATP luminescence, 48 h | Potency, µM (top dose mostly 46.2 µM), inactives show at the highest dose activity change, negative = growth inhibition, usual class: inhibitors | hit rate 12% among 420,000; further: nearly all actives have a fitted effect of over 55% in size
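Cell growth measured by CellTiter-Glo luminescence after a minimum 48 h, 37 C compound exposure with 20 nM CPT in Tdp1-knockout DT40 cells stably expressing hTDP1, seeded 400/well; qHTS titration format.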
* hit, by the source's call; [ ] = dose if it differs, or a comment. The call rests on the fitted dose curve; in most records, active means well fitted curve in the direction sought with a large enough effect; inconclusive means small, poorly fitted or top-dose-only effect, or another doubt; inactive means no such curve, though single readings can be large; an effect the other way counts as inactive or inconclusive. On the % scale 0 is the no-effect control and ±100 the full control effect; potency means the concentration at half of the fitted maximal effect.

`CCOC(=O)c1ccc(-n2c(N)c(C(=O)OC)c3nc4ccccc4nc32)cc1` gave DT40 TDP1 no CPT 7.3µM*, ALOX12 inh -15% and TDP1 cell CPT 5.8µM*.
For CCN(CC(=O)NC)S(=O)(=O)N1CCC(C)CC1 the results were ALOX12 inh 38%.
Screening O=C(O)c1cccc(-n2cccc2/C=C2\NC(=O)N(Cc3ccc(F)cc3)C2=O)c1 returned DT40 TDP1 no CPT inconclusive, ELG1 DNA repair -17%, Gal4-VP16 FLuc -17%, RORg inh 39%, ALOX12 inh 40µM* and TDP1 cell CPT inconclusive.
Screening COc1cc(C(=O)N2CCCC(C)(C(=O)NS(=O)(=O)C3CC3)C2)cc(OC)c1OC (configuration not stated) returned DT40 TDP1 no CPT 0.92µM*, ALOX12 inh 2% and TDP1 cell CPT 1.6µM*.
Cc1ccc(CCNC(=O)CCc2cn(Cc3ccccc3C)c3ccccc23)cc1 was read as DT40 TDP1 no CPT 16µM*, ALOX12 inh -12% and TDP1 cell CPT 18µM*.
For CCOC(=O)C1=C(C)N=C2SC=C(CC(=O)NCC3CC3)N2C1c1ccccc1OC (configuration not stated) the results were ALOX12 inh 9%.
CC(C)(C)NC(=O)N[C@H](Cc1ccccc1)C(=O)N1CCOCCNC(=O)CC1 was read as ALOX12 inh 27%.
CCN1CC(CN(C)Cc2cn(-c3cccc(C)c3)nc2-c2cccc(F)c2)CC1=O (configuration not stated) was read as DT40 TDP1 no CPT 18µM*, ELG1 DNA repair -17%, Gal4-VP16 FLuc -10%, RORg inh 26%, ALOX12 inh -14% and TDP1 cell CPT 16µM*.
CN1CCCN(C(=O)C2CCCC2)c2ccccc21 was read as ALOX12 inh 20%.
Screening Cc1ccc(S(=O)(=O)CCC(=O)N2CCN(c3ccc(Cl)cc3)CC2)cc1 returned DT40 TDP1 no CPT 21µM*, ELG1 DNA repair inconclusive, Gal4-VP16 FLuc -14%, RORg inh -12%, ALOX12 inh inconclusive and TDP1 cell CPT 13µM*.
`Cc1ccc2c(CN3CCN(Cc4ccc5c(c4)OCO5)CC3)cc(=O)oc2c1C` gave DT40 TDP1 no CPT inconclusive, ELG1 DNA repair inconclusive, Gal4-VP16 FLuc 2%, RORg inh -15%, ALOX12 inh -38% and TDP1 cell CPT inconclusive.
For COC(=O)CN1CCN(CCC(C)C)CC1 the results were ALOX12 inh -2%.
`Cc1ccc(C2Cn3nnc(C(=O)N4CCC(C(=O)NC5CCN(C)CC5)CC4)c3CO2)cc1` (configuration not stated) gave ALOX12 inh 38%.
`COc1ccccc1NS(=O)(=O)c1ccc2oc(SC)nc2c1` gave DT40 TDP1 no CPT inconclusive, ELG1 DNA repair -6%, Gal4-VP16 FLuc -18%, RORg inh inconclusive, ALOX12 inh -3% and TDP1 cell CPT inconclusive.
N#C/C(=C\c1cccs1)C(=O)NCc1cccnc1 was read as DT40 TDP1 no CPT 13%, ELG1 DNA repair 3%, Gal4-VP16 FLuc 20%, RORg inh inconclusive, ALOX12 inh -12% and TDP1 cell CPT -6%.
Screening Cn1c(=O)n(C)c2cc([N+](=O)[O-])c(N3CCN(C(=O)c4cccc(Cl)c4)CC3)cc21 returned DT40 TDP1 no CPT 18µM*, ELG1 DNA repair inconclusive, Gal4-VP16 FLuc -9%, RORg inh 3%, ALOX12 inh 0% and TDP1 cell CPT inconclusive.
`Cc1cc(=O)oc2c3c4c(cc12)OCCN4CCC3` gave DT40 TDP1 no CPT -29%, ELG1 DNA repair -12%, Gal4-VP16 FLuc inconclusive, RORg inh inconclusive, ALOX12 inh 6% and TDP1 cell CPT inconclusive.
`Cc1ccnc(NC(=O)c2nc(-c3ccccc3)oc2C)c1` gave ALOX12 inh 2%.
`O=C(CCc1c[nH]c2ccccc12)N1CCN(C(=O)c2ccco2)CC1` gave ALOX12 inh 56%.
Screening Cc1oc2ccc(O)c(CN3CCN(Cc4ccccc4)CC3)c2c1C(=O)Nc1ccccc1 returned DT40 TDP1 no CPT inconclusive, ALOX12 inh -18% and TDP1 cell CPT 23µM*.
`CC(=O)C(Sc1nc(NC(C)(C)C)nc(N(C)C)n1)C(C)=O` gave DT40 TDP1 no CPT inconclusive, ELG1 DNA repair 11%, Gal4-VP16 FLuc 14µM*, RORg inh 6.3µM*, ALOX12 inh inconclusive and TDP1 cell CPT -21%.
O=C1C(Nc2ccccc2)=CC(=O)c2ncccc21 was read as DT40 TDP1 no CPT 1.1µM*, Gal4-VP16 FLuc 4.5µM*, RORg inh 3.2µM*, ALOX12 inh 11%[176 µM] and TDP1 cell CPT 1µM*.
For CNC(=S)NNc1ccccc1[N+](=O)[O-] the results were DT40 TDP1 no CPT -18%, ELG1 DNA repair 4%, Gal4-VP16 FLuc 6%, RORg inh 16µM*, ALOX12 inh inconclusive and TDP1 cell CPT -1%.
Cc1ncsc1CN1C(=O)CO[C@H](c2ccc(NS(C)(=O)=O)cc2)[C@H]1CO was read as ALOX12 inh 4%[176 µM].
`O=C(Nc1cccc(S(=O)(=O)N2CCCC2)c1)c1cc(=O)[nH]c2ccccc12` gave DT40 TDP1 no CPT -8%, ELG1 DNA repair -6%, ALOX12 inh 215% and TDP1 cell CPT -21%.
Cc1ccc2c([N+](=O)[O-])cccc2n1 was read as DT40 TDP1 no CPT 5%, ELG1 DNA repair -7%, Gal4-VP16 FLuc -10%, RORg inh 17%, ALOX12 inh -19% and TDP1 cell CPT 4%.
For CN1C(=O)C(Cc2nc3ccccc3c(=O)n2CCCO)c2ccccc21 (configuration not stated) the results were ALOX12 inh -19%.
For CCCS(=O)(=O)N1CCc2ccc(NC(=O)NC)cc21 the results were ALOX12 inh -9%.
Screening COc1cc(NC(=S)Nc2ccc(OC(F)F)cc2)cc(OC)c1 returned DT40 TDP1 no CPT -8%, ELG1 DNA repair inconclusive, Gal4-VP16 FLuc inconclusive, RORg inh 10µM*, ALOX12 inh inconclusive and TDP1 cell CPT -16%.
Screening c1csc(CNc2ccn3nc(-c4ccc(OCCN5CCOCC5)cc4)cc3n2)c1 returned DT40 TDP1 no CPT 16µM*, ALOX12 inh 5% and TDP1 cell CPT 21µM*.
